Data on 40 compounds can be found in PubChem BioAssay (NCI).

Each structure is given as a SMILES string. Compounds without any hit were thinned out: in the full panel of roughly 83,000, 20% have a hit.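 Percent growth is the endpoint: 0 to 100 indicates growth inhibition (40 means 60% inhibition), 0 means no net growth, and negative values indicate cell death.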 A number with no mark means an inactive call. Activity calls are given as the source filed them.

This experiment has as its system LOX IMVI melanoma. The experiment in a line: NCI-60 one-dose screen, 48 h (100 = growth as untreated, 0 = no growth, -100 = all killed). As to conditions: 10 µM. On the procedure: Growth inhibition of the LOX IMVI human tumor cell line is measured as a screen for anti-cancer activity. Cells are grown in 96 well plates and exposed to the test compound for 48 hours. Compounds are tested at a single concentration, which is 10^-5 M for most compounds. The reported endpoint is percent growth (GI% or GIPRCNT), where numbers from 0 - 100% represent growth inhibition, and numbers from -100% - 0 represent cell death. For example, a value of 40 represents 60% growth inhibition. A value of 0 means no net growth occurred over the course of the experiment. A value of -40 indicates 40% of cells at the beginning of the experiment died by the end of the experiment. A value of -100 means all cells are dead at the end of the experiment.
NCI-60 Human Tumor Cell Lines Screen was performed using the standard one-dose NCI protocol, which is described in more detail at https://dtp.cancer.gov/discovery_development/nci-60/default.htm.
Compounds with GIPRCNT values below 10 were considered active. Activity score was based on GIPRCNT using the following formula: […]
Score is 0 for GIPRCNT values of 100 or above, 50 for GIPRCNT values of 0, and 100 for GIPRCNT values of -100.
On to `Cc1ccc(-c2nc(Nc3ccc(S(N)(=O)=O)cc3)c3ccccc3n2)cc1`, for which the growth was -71.5% (active). Under `COc1ccc(-c2ccc(/C=N/NC(=O)c3[nH]c4ccc(Br)cc4c3-c3ccccc3)o2)cc1` stands 26.7%; under `CC(=C(c1ccc(OCCCN(C)C)cc1)c1ccc(OCCCN(C)C)cc1)c1ccccc1`, -100% (active). For the compound `CN1C(=O)N(C)C2SC(N/N=C/c3ccccc3F)=NC21` (stereo not given), the growth is 50.2%. Under `COc1ccc(/C=N/N=C(\C)c2ccc3c(c2)Nc2ccccc2S3)cc1O` stands 21%. As for `O=C(NO)c1ccc(CNc2nc(-c3ccccc3)c3ccccc3n2)cc1`, the figure is -96.9% (active).

Turning to `COC(=O)C[C@](O)(CCCC(C)(C)O)C(=O)O[C@H]1C(OC)=C[C@@]23CCC(=O)N2CCc2cc4c(cc2[C@@H]13)OCO4`, the growth is 78%. Under `Cc1cccc(-c2nc(Nc3ccccc3C(=O)O)c3ccccc3n2)c1` stands 36.4%; under `COC[C@@H](CC(C)C)N=C1N/C(=C\c2ccc3ncsc3c2)C(=O)N1C`, -51.2% (active).

For the compound `O=c1[nH][nH]c(Nc2ccccc2)c1N=Nc1ccc(F)cc1`, the growth was 102%. In the case of `CCOc1ccc2ncc(C#Cc3cncc(C(=O)Nc4ccc(CN5CCN(C)CC5)c(C(F)(F)F)c4)c3)n2n1`, the growth is -80% (active). With `C=CC(=O)Nc1nc(-c2cccc(NS(=O)(=O)c3cccc4c(N(C)C)cccc34)c2)cs1`, the growth is -95.2% (active). Regarding `CCCn1c(=O)c2[nH]c(-c3ccc(OCc4nc5ccc(C#N)cc5[nH]4)cc3)nc2n(CCC)c1=O`, the growth was 46.5%. With `CN(CCO)c1oc(-c2ccccc2)nc1[P+](c1ccccc1)(c1ccccc1)c1ccccc1`, the growth is -67.2% (active). Consider `Cc1noc2c(Cc3ccc([N+](=O)[O-])cc3)nn(CC(=O)N/N=C/c3ccc(Cl)cc3)c(=O)c12`, for which the growth is 40.7%. Under `COc1ccc(C(=O)/C=C/c2cc(F)cc(C(F)(F)F)c2)cc1S(N)(=O)=O` stands -91.3% (active). On to `CC1(C)CC[C@]2(C(=O)NCCCNCCCCNCCCN)CC[C@]3(C)C(=CC[C@@H]4[C@@]5(C)Cc6c([nH]c7ccccc67)C(C)(C)[C@@H]5CC[C@]43C)[C@H]2C1`, for which the growth is 92.6%. As for `CCOC(=O)C1=C(N)N(c2ccccc2)C2=C(C(=O)CC(C)(C)C2)C1c1ccccc1OC` (stereo not given), the figure is 101%.

On to `CCOC(=O)c1sc(N/N=C(\C)c2ccc3c(c2)Nc2ccccc2S3)nc1C`, for which the growth is -58.4% (active). For the compound `CC1(C)CC[C@]2(C(=O)O)CC[C@]3(C)C(=CC[C@@H]4[C@@]5(C)C/C(=C/c6ccncc6)[C@H](O)C(C)(C)[C@@H]5CC[C@]43C)[C@@H]2C1`, the growth was 28.7%. `COc1ccc(C(=O)/C=C/c2ccc(Cl)c(C(F)(F)F)c2)cc1S(N)(=O)=O`: the growth is -91.4% (active). Regarding `COc1ccc([C@H]2C(C(=O)c3ccc(Cl)cc3)C3(N[C@@H]2c2ccccc2)C(=O)Nc2ccc(Br)cc23)cc1` (stereo not given in full), the growth was -100% (active). Turning to `O=C(NO)c1ccc(Cn2ccc3c(Nc4ccccc4)ncnc32)cc1`, the growth was -91.9% (active). As for `O=C(c1ccc(Cl)cc1)C1[C@H](c2ccc(Br)cc2)[C@@H](c2ccccc2)NC12C(=O)Nc1ccc(Br)cc12` (stereo not given in full), the figure is -100% (active); as for `COc1ccc2[nH]c(=O)c(CSc3cccc(N)c3)cc2c1`, 16.1%.

On to `COc1ccc2cc([C@H](C)C(=O)NCc3ccccc3)ccc2c1`, for which the growth was 43%.

Consider `O=C(c1ccc(O)cc1)C1[C@H](c2ccc(Br)cc2)[C@@H](c2ccccc2)NC12C(=O)Nc1ccc(Br)cc12` (stereo not given in full), for which the growth was -100% (active). As for `O=C(CSc1nnc(-c2ccc3nc(-c4ccccc4)[nH]c3c2)o1)Nc1ccc(Cl)cc1`, the figure is -2.86% (active); as for `COC1=C[C@]23CCC(=O)N2CCc2cc4c(cc2[C@@H]3[C@@H]1OC(=O)CCCC(C)C)OCO4`, 7.89% (active). As for `N#Cc1c(NC(=O)c2ccc(C(F)(F)F)cc2C(F)(F)F)sc2c1CCC(=O)C2`, the figure is -15.1% (active); as for `CCN1CCN(Cc2ccc(C(=O)Nc3cccc(-c4cn(-c5ccc6oc(=O)ccc6c5)nn4)c3)cc2C(F)(F)F)CC1`, -100% (active). Under `C#CCNC(=O)CCC(=O)OC[C@]12CC[C@@H](C(=C)C)[C@@H]1C1CC[C@@H]3[C@@]4(C)CCCNC(C)(C)[C@@H]4CC[C@@]3(C)[C@]1(C)CC2` (stereo not given in full) stands -100% (active); under `CC(=O)C1=C(C)NC(SCC(=O)Nc2ccc(S(=O)(=O)Nc3cc(C)on3)cc2)=NC1c1ccccc1` (stereo not given), 92.8%. Take `CNC(=O)c1cccc(N2CCc3c2ccc(NC(=O)Nc2ccc(N4CCN(C)CC4)c(C(F)(F)F)c2)c3F)c1`: the growth was -100% (active). As for `COC(=O)c1c(C(=O)OC)c2n(c1C)[C@@H]([C@@H](C)[C@H]1CC[C@H]3[C@@H]4CCC5=CC(=O)CC[C@]5(C)[C@H]4CC[C@]13C)SC2`, the figure is 28.4%; as for `COc1ccc(C2NC(=S)NC(C)=C2C(=O)OC(C)C)cc1OC` (stereo not given), 99.3%; as for `O=C(CSc1nnc(-c2c[nH]c3ccccc23)n1-c1ccccc1)Nc1ccc(C(=O)/C=C/c2ccc(Cl)cc2)cc1`, 67.6%. As for `O=C(CSc1nnc(-c2c[nH]c3ccccc23)n1-c1ccccc1)c1ccc(Cl)cc1`, the figure is 15.9%; as for `CCCn1c(=O)c2[nH]c(-c3ccc(OCc4nc5ccccc5[nH]4)cc3)nc2n(CCC)c1=O`, -2.38% (active). As for `Cc1ccc(CNC(=O)Cc2ccc3c(c2)CN(C2CCC(=O)NC2=O)C3=O)cc1` (stereo not given), the figure is 71.4%.
